Measured values published in the supplement of paper PMC12669032.
A number with no mark means an inactive call.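 How the source made its calls: active = AUC reduced over 20% with Padj below 0.05 in at least 2 of 3 replicates; inactive = otherwise.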

Assays:
Test in all cases: growth AUC relative to DMSO control (median of replicates) (fraction); higher = more growth (less inhibition), active = hit call of the paper
Details in all cases: 20 µM; 24 h
[1] = system: Akkermansia muciniphila
Outline: (§1)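 In round-bottom 96-well plates sealed with pierced gas-permeable seals, gut bacterial monocultures in mGAM were grown anaerobically at 37 °C from OD600 0.05 with 20 µM compound (1% DMSO). OD600 readings were taken hourly for 24 h, and the minimum OD was set to 0. Area under the growth curve was then normalised to the plate median of solvent-only wells, or to row and column medians on the industrial chemical plate. The value given is the median of three biological replicates grown on separate days.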

[2] = system: Bacteroides caccae
Outline: as §1

[3] = system: Bacteroides clarus
Outline: as §1

[4] = system: Bacteroides dorei
Outline: as §1

[5] = system: Bacteroides stercoris
Outline: as §1

[6] = system: Bacteroides thetaiotaomicron
Outline: as §1

[7] = system: Bacteroides uniformis
Outline: as §1

[8] = system: Bifidobacterium longum subsp. longum
Outline: as §1

[9] = system: Clostridium difficile
Outline: as §1

[10] = system: Collinsella aerofaciens
Outline: as §1

[11] = system: Coprococcus comes
Outline: as §1

[12] = system: Escherichia coli ED1a
Outline: as §1

[13] = system: Escherichia coli IAI1
Outline: as §1

[14] = system: Eubacterium rectale
Outline: as §1

[15] = system: Fusobacterium nucleatum subsp. animalis
Outline: as §1

[16] = system: Lactobacillus gasseri
Outline: as §1

[17] = system: Lactobacillus paracasei
Outline: as §1

[18] = system: Odoribacter splanchnicus
Outline: as §1

[19] = system: Parabacteroides distasonis
Outline: as §1

[20] = system: Parabacteroides merdae
Outline: as §1

Row | SMILES | growth AUC [1] | growth AUC [2] | growth AUC [3] | growth AUC [4] | growth AUC [5] | growth AUC [6] | growth AUC [7] | growth AUC [8] | growth AUC [9] | growth AUC [10] | growth AUC [11] | growth AUC [12] | growth AUC [13] | growth AUC [14] | growth AUC [15] | growth AUC [16] | growth AUC [17] | growth AUC [18] | growth AUC [19] | growth AUC [20]
1 | O=[N+]([O-])C(Br)(CO)CO | 0.966 | 0.987 | 1.01 | 1.03 | 1.01 | 0.962 | 0.976 | 0.991 | 0.996 | 1.01 | 0.925 | 1 | 0.987 | 0.949 | 1 | 0.958 | 0.999 | 1 | 1.03 | 0.998
2 | CN(C)C1CSSSC1.O=C(O)C(=O)O | 0.941 | 0.98 | 0.974 | 1.17 | 0.905 | 1.07 | 1.23 | 0.964 | 1.05 | 1.03 | 0.99 | 0.985 | 1.02 | 1.7 | 1.05 | 1.03 | 0.972 | 0.962 | 1.04 | 1.02
3 | CCOP(=S)(OCC)Oc1ccc(S(C)=O)cc1 (stereo not given) | 0.951 | 0.974 | 0.967 | 0.985 | 0.951 | 0.968 | 0.993 | 0.97 | 0.994 | 1.05 | 1 | 1 | 1.01 | 0.878 | 0.998 | 1.07 | 1 | 0.977 | 1 | 1
4 | Nc1ccncc1 | 0.943 | 0.997 | 0.997 | 1.04 | 1.02 | 0.981 | 0.987 | 0.911 | 1 | 1 | 0.95 | 0.99 | 0.983 | 0.949 | 0.969 | 0.897 | 1 | 0.974 | 1.02 | 1.02
5 | CCc1nn(C)c(C(=O)NCc2ccc(C(C)(C)C)cc2)c1Cl | 1.02 | 0.94 | 0.929 | 0.921 | 0.725 (active) | 0.694 (active) | 0.982 | 0.95 | 0.972 | 0.887 | 0.954 | 0.974 | 0.967 | 1.01 | 0.984 | 0.913 | 1.06 | 0.956 | 0.991 | 0.918
6 | CNC(=O)Oc1ccccc1C(C)C | 1.08 | 1.01 | 1.04 | 1.03 | 1.23 | 1.01 | 1.01 | 0.965 | 1.02 | 0.986 | 1.04 | 1.01 | 1.02 | 1.07 | 1.07 | 1.04 | 0.861 | 1.03 | 0.998 | 1.03
7 | O=P(OC(CCl)CCl)(OC(CCl)CCl)OC(CCl)CCl | 1.09 | 0.845 | 0.999 | 0.87 | 1.3 | 0.947 | 0.868 | 1.05 | 0.9 | 0.948 | 0.89 | 1.01 | 1 | 1.07 | 1.11 | 0.905 | 1.03 | 0.613 | 0.5 (active) | 0.911
8 | CCCSP(=S)(OCC)Oc1ccc(SC)cc1 (stereo not given) | 0.897 | 0.998 | 0.958 | 1 | 1.06 | 0.979 | 0.998 | 0.971 | 1.01 | 1.04 | 1.04 | 1.01 | 0.959 | 0.985 | 1.07 | 0.946 | 1.02 | 1.07 | 0.98 | 0.996
9 | CCCCCCCC(=O)Oc1c(I)cc(C#N)cc1I | 1.1 | 0.886 | 0.864 | 0.962 | 1.1 | 0.951 | 0.88 | 1.03 | 0.998 | 0.989 | 0.995 | 0.985 | 0.896 | 1.09 | 1.16 | 0.89 | 1.01 | 0.91 | 0.91 | 0.908
10 | CCCCOC(=O)N(C)SN(C)C(=O)Oc1cccc2c1OC(C)(C)C2 | 1.03 | 1.02 | 0.969 | 1.01 | 1.08 | 1.04 | 1 | 1.11 | 0.992 | 1.01 | 1 | 1.07 | 1.01 | 1.2 | 0.942 | 0.966 | 1.05 | 1.03 | 1.03 | 1.01
11 | CCc1cccc(C)c1N(C(=O)CCl)C(C)COC (stereo not given) | 1.03 | 0.884 | 1.01 | 0.995 | 1.26 | 1 | 0.935 | 1.07 | 0.979 | 1.02 | 1.03 | 1.02 | 0.983 | 1.02 | 1.1 | 1.04 | 1.02 | 0.972 | 1.03 | 0.991
12 | CNC(=O)Oc1cccc2c1OC(C)(C)C2 | 1.1 | 0.964 | 1.01 | 0.999 | 1.02 | 0.998 | 1 | 0.996 | 1 | 1.04 | 1.02 | 1.04 | 0.985 | 1.02 | 1.07 | 0.946 | 0.994 | 1.06 | 0.992 | 1
13 | CCOP(=S)(OCC)Oc1ccc(Cl)cc1Cl | 0.962 | 1.03 | 0.963 | 1.02 | 1.04 | 0.979 | 0.987 | 1.04 | 1.02 | 1.04 | 1.03 | 1.01 | 1.02 | 0.953 | 1.03 | 1 | 1.07 | 1.02 | 1.05 | 0.997
14 | CN(C)C(CSS(=O)(=O)[O-])CSS(=O)(=O)[O-].[Na+].[Na+] | 0.921 | 0.916 | 1 | 1.09 | 1.04 | 0.983 | 1.14 | 1.25 | 0.955 | 0.969 | 0.999 | 0.983 | 0.998 | 1.47 | 1.18 | 1 | 1.01 | 0.951 | 0.978 | 0.998
15 | O=c1ccc(=O)[nH][nH]1 | 1.2 | 0.973 | 1.01 | 0.989 | 0.951 | 1 | 1.05 | 1.62 | 0.954 | 0.92 | 0.996 | 0.973 | 0.976 | 1.06 | 0.877 | 0.957 | 1.11 | 1.08 | 1.01 | 0.99
16 | Cc1nc(N(C)C)nc(OC(=O)N(C)C)c1C | 1.02 | 0.997 | 0.989 | 1.05 | 1.05 | 1.02 | 0.977 | 0.826 | 1.05 | 1.04 | 1.01 | 0.998 | 0.992 | 0.98 | 1 | 1.1 | 0.978 | 1.01 | 1.03 | 1.04
